Test results as given in the antibiotic and cytotoxicity screens of Wong et al. (2023).
Among all 39,000 compounds or so, about 1,500 (3.8%) were called active. The entries come from a sample that favours actives as a whole.

test system: HSkMC (human skeletal muscle cells); assay: cytotoxicity call (relative viability < 0.9); conditions: 10 µM

SMILES	cytotoxicity call
Cc1noc(C)c1NC(=O)N(C)C[C@H]1OCCCC[C@@H](C)Oc2ccc(NC(=O)c3ccccc3)cc2C(=O)N([C@@H](C)CO)C[C@H]1C	inactive
CCN(CC)CCOc1ccc2c(c1)C(=O)c1cc(OCCN(CC)CC)ccc1-2	inactive
C[C@H](CO)N1C[C@H](C)[C@@H](CN(C)C(=O)Nc2ccccc2)Oc2ccc(NC(=O)Nc3ccc(C(F)(F)F)cc3)cc2C1=O	inactive
C[C@H]1CN([C@@H](C)CO)C(=O)c2c(c3ccccc3n2C)-c2ccccc2CO[C@@H]1CN(C)Cc1ccccc1C(F)(F)F	active
COCC(=O)N(C)C[C@@H]1Oc2cc(C#CC(C)(C)O)ccc2S(=O)(=O)N([C@H](C)CO)C[C@H]1C	inactive
Nc1ncnc2c1c(I)cn2[C@H]1O[C@@H](CO)[C@@H](O)[C@@H]1O	inactive
CN1CCN(C(=O)C[C@H]2C[C@H]3c4cc(NC(=O)c5ccc6c(c5)OCO6)ccc4O[C@H]3[C@@H](CO)O2)CC1	inactive
Cc1noc(C)c1NC(=O)N(C)C[C@@H]1Oc2ccc(NC(=O)CCCN(C)C)cc2C(=O)N([C@@H](C)CO)C[C@H]1C	inactive
Cc1noc(C)c1NC(=O)Nc1ccc2c(c1)C(=O)N([C@H](C)CO)C[C@H](C)[C@H](CN(C)Cc1ccc(C(F)(F)F)cc1)OCCCC[C@H](C)O2	inactive
C[C@@H]1CN([C@@H](C)CO)C(=O)c2cc(NS(=O)(=O)c3ccc(F)cc3)ccc2O[C@@H](C)CCCCO[C@H]1CN(C)Cc1ccc(C(=O)O)cc1	inactive
Nc1ncnc2c1ncn2C1OC(CO)C(O)C1O (stereo unspecified)	inactive
C[C@@H]1CCCCO[C@H](CN(C)C(=O)Nc2ccc(F)cc2)[C@H](C)CN([C@@H](C)CO)C(=O)c2cc(NC(=O)CCCN(C)C)ccc2O1	inactive
CC(C)(C)S(=O)N1Cc2cc(C(=O)NCc3ccc(Oc4ccccc4)cc3)nc(-c3cccc(C#CCC4CCCC4)c3)c2[C@@H]1CCO (stereo partly specified)	active
COc1ccc(CCN2C(=O)[C@@]3(c4ccc([N+](=O)[O-])cc4)CC(=O)N(CC45CC6CC(CC(C6)C4)C5)[C@@H]3c3ccc(CO)cc32)cc1	inactive
Nc1[nH]ncc1-c1cc(Cl)ccc1Oc1cc(F)c(S(=O)(=O)Nc2cscn2)cc1Cl	inactive
Cc1ccc(S(=O)(=O)N(C)C[C@@H]2Oc3ccc(NC(=O)Cn4cnnn4)cc3CC(=O)N([C@@H](C)CO)C[C@H]2C)cc1	inactive
COc1ccccc1C#Cc1ccc2c(c1)O[C@@H](CN(C)Cc1ccncc1)[C@@H](C)CN([C@@H](C)CO)S2(=O)=O	inactive
C[C@H](CO)N1C[C@H](C)[C@H](CN(C)Cc2ccc3c(c2)OCO3)OCCCC[C@H](C)Oc2ccc(NC(=O)Nc3cccc4ccccc34)cc2C1=O	active
C[C@H]1CCCCO[C@H](CN(C)C(=O)C2CCCCC2)[C@@H](C)CN([C@@H](C)CO)C(=O)c2cc(NC(=O)Nc3cccc4ccccc34)ccc2O1	inactive

SMILES	cytotoxicity call
Cc1ccc(S(=O)(=O)Nc2cccc3c2O[C@@H](CN(C)Cc2ccc(Oc4ccccc4)cc2)[C@@H](C)CN([C@@H](C)CO)C3=O)cc1	inactive
Oc1c(Cl)cc(Cl)cc1Sc1cc(Cl)cc(Cl)c1O	active
NC[C@](O)(c1cccs1)C1CC1	inactive
CN1C(=O)CS(=O)(=O)[C@@H]1c1ccccc1	inactive
CO[C@@H]1CN(C)C(=O)c2ccc(NC(=O)NC(C)C)cc2OC[C@@H](C)N(Cc2ccc(-c3ccccn3)cc2)C[C@@H]1C	inactive
CN(C)CCc1cc(Br)c(OCCCNC(=O)/C=C/c2cc(Br)c(OCCN3CCCCC3)c(Br)c2)c(Br)c1	inactive
COc1ccccc1C#Cc1cnc2c(c1)C(=O)N([C@H](C)CO)C[C@@H](C)[C@H](CN(C)S(=O)(=O)c1cn(C)cn1)O2	active
CC(=O)N[C@@H](Cc1ccccc1)C(=O)O	inactive
CC/1=C(CCC(=O)O)/C/2=C/c3[nH]c(c(c3CCC(=O)O)C)/C=C/3\N=C(/C=C/4\N=C(\C=C1/N2)C(=C4C)C=C)C(=C3C)C=C	inactive
C[C@@H]1CCCCO[C@H](CN(C)CC2CC2)[C@H](C)CN([C@H](C)CO)C(=O)c2cc(NC(=O)Nc3ccc(C(F)(F)F)cc3)ccc2O1	active
Cc1noc(C)c1S(=O)(=O)Nc1cccc2c1O[C@H](CN(C)CC1CC1)[C@H](C)CN([C@H](C)CO)C2=O	inactive
C[C@@H]1CN([C@@H](C)CO)C(=O)c2cc(NC(=O)Nc3cccc4ccccc34)ccc2O[C@@H]1CN(C)S(=O)(=O)c1ccc(Cl)cc1	inactive
CCO[C@@H]1OC(C(=O)N2CCOCC2)=C[C@H](c2coc3ccccc3c2=O)[C@H]1CCCOC(=O)NCCCCCC(=O)NO	inactive
C[C@H](CO)N1C[C@H](C)[C@H](CN(C)Cc2ccc(-c3ccccc3)cc2)Oc2ccc(NC(=O)Nc3ccc4c(c3)OCO4)cc2CC1=O	inactive
COc1ccc(S(=O)(=O)Nc2ccc3c(c2)C(=O)N([C@@H](C)CO)C[C@@H](C)[C@@H](CN(C)S(C)(=O)=O)O3)cc1	inactive
COc1ccc(CN(C)C[C@@H]2Oc3ccc(NC(=O)Nc4ccc(C(F)(F)F)cc4)cc3CC(=O)N([C@H](C)CO)C[C@H]2C)cc1	inactive
N#Cc1c(N)nc(SCc2csc(-c3ccc(Cl)cc3)n2)c(C#N)c1-c1ccc(OCCO)cc1	active
C[C@@H]1CCCCO[C@H](CN(C)Cc2ccc(Cl)c(Cl)c2)[C@@H](C)CN([C@H](C)CO)C(=O)c2cc(NS(=O)(=O)c3ccccc3)ccc2O1	inactive
CCOC(=O)c1c(CN2CCN(CCOCCO)CC2)n(-c2ccccc2)c2cc(Br)c(O)cc12	inactive
